Test systems include NCI-H23 lung; NCI-H226 lung; NCI-H322M lung; HOP-62 NSCLC; NCI-H460 lung; HOP-92 NSCLC; NCI-H522 lung; A549/ATCC NSCLC; 786-0 renal; DU-145 prostate; K-562 leukemia; MALME-3M melanoma; MDA-MB-231 breast; RXF 393 renal; SF-268 CNS; SF-295 CNS; SF-539 CNS; UACC-257 melanoma; M14 melanoma; COLO 205 colon.
Assay in all cases: NCI-60 one-dose screen, 48 h (100 = growth as untreated, 0 = no growth, -100 = all killed)
Common to all, as to details: 10 µM unless noted

The values that follow come from PubChem BioAssay (NCI).

Compounds without any hit were thinned out: in the full panel of roughly 83,000, 20% have a hit.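 For each line, cells grew in 96-well plates with the test compound present at a single concentration for 48 hours.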 Unmarked numbers belong to inactive results. The source made the active and inactive calls. The calls were made as follows: active = growth percent below 10; inactive = the rest.

As for `O=C(CCN1CCCC1)Nc1ccc2c(Nc3ccc(Br)cc3)c3ccccc3nc2c1`, the growth in the assay with NCI-H23 lung is 18.8%; with NCI-H226 lung, 62%; with NCI-H322M lung, -11.4% (active); in the assay on HOP-62 NSCLC it was -19.5% (active); in the assay with NCI-H460 lung, -69.2% (active); with HOP-92 NSCLC it was 31.3%. Further, the growth was -25% (active) in the assay with NCI-H522 lung; -42.4% (active) in the assay on A549/ATCC NSCLC; 42.8% in the assay on 786-0 renal; -70.8% (active) in the assay with DU-145 prostate; -43.1% (active) in the assay on K-562 leukemia; -86.2% (active) in the assay with MALME-3M melanoma. In addition, the growth in the assay on MDA-MB-231 breast was -49.4% (active); in the assay with RXF 393 renal it was 47%; in the assay on SF-268 CNS, -7.83% (active); in the assay on SF-295 CNS, 46.3%; in the assay with SF-539 CNS, -67.9% (active); in the assay with UACC-257 melanoma, -48.4% (active). In the assay with M14 melanoma, the growth is -75% (active).
As for `N#C/C(=C\c1ccc([N+](=O)[O-])s1)c1nc2cc(Br)ccc2s1`, the growth with NCI-H23 lung was -27.8% (active); in the assay with NCI-H226 lung, -75.9% (active); in the assay with NCI-H322M lung, 85.6%; in the assay on HOP-62 NSCLC, -35.5% (active); in the assay with NCI-H460 lung, -26.9% (active); in the assay on HOP-92 NSCLC it was -55.2% (active). Further, the growth in the assay on NCI-H522 lung was -45.4% (active); in the assay with A549/ATCC NSCLC, 5.93% (active); in the assay with COLO 205 colon it was -74.8% (active); with DU-145 prostate, 25.9%; in the assay on K-562 leukemia, -5.1% (active); in the assay with MALME-3M melanoma it was -81.3% (active). Also, the growth was -56.1% (active) in the assay with MDA-MB-231 breast; -17.1% (active) in the assay with RXF 393 renal; 6.29% (active) in the assay on SF-268 CNS; 65.7% in the assay on SF-295 CNS; -71% (active) in the assay with SF-539 CNS; 5.39% (active) in the assay with UACC-257 melanoma. In addition, the growth in the assay with M14 melanoma was -81.9% (active).
`NNC(=O)c1ccc(-n2nc(-c3ccccc3)c3ccccc32)cc1`: the growth in the assay with NCI-H23 lung was 87.8%; in the assay with NCI-H226 lung, 82.3%; in the assay on NCI-H322M lung, 74.5%; in the assay with HOP-62 NSCLC, 65.2%; in the assay with NCI-H460 lung, 97.2%; in the assay on HOP-92 NSCLC, 87.2%. Further, the growth in the assay with NCI-H522 lung is 79.8%; with A549/ATCC NSCLC it was 95.3%; with COLO 205 colon it was 79.8%; with DU-145 prostate, 79.7%; in the assay with K-562 leukemia it was 84.1%; in the assay with MALME-3M melanoma it was 90.2%. For the same compound, the growth was 63.9% in the assay with MDA-MB-231 breast; 61.7% in the assay on RXF 393 renal; 64% in the assay with SF-268 CNS; 75.2% in the assay with SF-295 CNS; 82.8% in the assay on SF-539 CNS; 99.5% with UACC-257 melanoma. Also, the growth with M14 melanoma is 77%.
For the compound `N#CC1C(C#N)C(C(=O)c2ccc(Br)cc2)N2c3ccccc3C=CC12` (stereo not given), the growth with NCI-H23 lung was 79.2%; in the assay on NCI-H226 lung, 64.7%; in the assay on NCI-H322M lung, 93.4%; with HOP-62 NSCLC it was 75.1%; with NCI-H460 lung, 96.2%; in the assay on HOP-92 NSCLC, 55.5%. Also, the growth is 78.6% in the assay with NCI-H522 lung; 65.8% in the assay on A549/ATCC NSCLC; 3.37% (active) in the assay on COLO 205 colon; 91.9% with DU-145 prostate; 24.4% with K-562 leukemia; 67.3% in the assay with MALME-3M melanoma. Besides, the growth was 57.6% in the assay on MDA-MB-231 breast; 74.5% in the assay on RXF 393 renal; 78.5% in the assay on SF-268 CNS; 89.1% with SF-295 CNS; 89.3% in the assay on SF-539 CNS; 98.9% in the assay on UACC-257 melanoma. For the same compound, the growth in the assay with M14 melanoma is 75.3%.
For the compound `CN1C(=O)NC(c2ccc3c(c2)OCO3)C=C1c1ccccc1` (stereo not given), the growth in the assay with NCI-H23 lung was 96.3%; in the assay on NCI-H226 lung, 103%; with NCI-H322M lung, 92.4%; in the assay with HOP-62 NSCLC, 91.3%; in the assay on NCI-H460 lung, 97.6%; in the assay on HOP-92 NSCLC, 93.9%. Also, the growth with NCI-H522 lung was 80%; with A549/ATCC NSCLC, 91.1%; in the assay on 786-0 renal, 83%; in the assay on DU-145 prostate it was 94.7%; in the assay on K-562 leukemia, 76.5%; in the assay with MALME-3M melanoma, 88.4%. Moreover, the growth in the assay on MDA-MB-231 breast was 102%; with RXF 393 renal it was 91.2%; with SF-268 CNS, 95.6%; in the assay with SF-295 CNS, 98.6%; in the assay on SF-539 CNS, 98.1%; with UACC-257 melanoma, 98.5%. Further, the growth in the assay with M14 melanoma is 96.9%.
For the compound `COc1ccc(-c2nc([C@@H](C)Sc3nc(N)cc(N)n3)c(C)s2)cc1OCCN1CCOCC1`, the growth was 103% in the assay with NCI-H23 lung; 95.7% with NCI-H226 lung; 109% in the assay with NCI-H322M lung; 94.5% in the assay on HOP-62 NSCLC; 110% with NCI-H460 lung; 95.3% in the assay with HOP-92 NSCLC. Besides, the growth in the assay on NCI-H522 lung is 87%; with A549/ATCC NSCLC, 96.2%; in the assay on 786-0 renal it was 104%; in the assay with DU-145 prostate, 111%; with MALME-3M melanoma, 102%; in the assay on MDA-MB-231 breast, 66.6%. The growth was 96% with RXF 393 renal; 102% in the assay with SF-268 CNS; 97.6% in the assay on SF-295 CNS; 111% with SF-539 CNS; 100% with UACC-257 melanoma; 114% with M14 melanoma.
Consider `O=C(CSc1nc2sc3c(c2c(=O)n1-c1ccc(Cl)cc1)CCCC3)Nc1nc(-c2cccc(Br)c2)cs1`, for which the growth in the assay with NCI-H23 lung is 56.9%; in the assay on NCI-H226 lung, 64%; with NCI-H322M lung, 87.8%; in the assay on HOP-62 NSCLC it was 90.7%; in the assay with NCI-H460 lung, 94.7%; in the assay on HOP-92 NSCLC it was 107%. In addition, the growth in the assay with NCI-H522 lung is 69.8%; in the assay on A549/ATCC NSCLC, 70.4%; with 786-0 renal it was 91.5%; in the assay with DU-145 prostate, 68.5%; in the assay with K-562 leukemia, 95.8%; in the assay on MALME-3M melanoma, 95.3%. In addition, the growth in the assay on MDA-MB-231 breast was 80.7%; with RXF 393 renal, 99.5%; in the assay on SF-268 CNS it was 69.6%; with SF-295 CNS, 42.4%; in the assay on SF-539 CNS it was 97.3%; in the assay with UACC-257 melanoma it was 99.3%. Also, the growth in the assay with M14 melanoma was 76.6%.
As to `N#CC1C(C#N)C2c3ccccc3C=CN2C1C(=O)c1ccc(Br)cc1` (stereo not given), the growth is 91.4% in the assay with NCI-H23 lung; 91.6% in the assay with NCI-H226 lung; 96.8% in the assay with NCI-H322M lung; 97.7% in the assay on HOP-62 NSCLC; 87.7% in the assay with NCI-H460 lung; 95.8% with HOP-92 NSCLC. Further, the growth in the assay on NCI-H522 lung was 88.7%; in the assay with A549/ATCC NSCLC it was 83.6%; in the assay on COLO 205 colon it was 107%; with DU-145 prostate, 97.8%; with K-562 leukemia, 99.8%; with MALME-3M melanoma, 100%. Further, the growth with MDA-MB-231 breast was 92.2%; with RXF 393 renal, 105%; with SF-268 CNS, 95.1%; in the assay with SF-295 CNS it was 96.8%; with SF-539 CNS it was 89.3%; with UACC-257 melanoma, 103%. Besides, in the assay on M14 melanoma, the growth is 104%.
Turning to `O=C(NO)c1ccc(-n2nc(-c3ccccc3)c3ccccc32)cc1`, the growth was 49.9% in the assay with NCI-H23 lung; 56.4% with NCI-H226 lung; 46.9% with NCI-H322M lung; 29.7% in the assay on HOP-62 NSCLC; 26.6% in the assay with NCI-H460 lung; 62.9% in the assay with HOP-92 NSCLC. The growth in the assay on NCI-H522 lung is 6.17% (active); with A549/ATCC NSCLC it was 41.7%; with COLO 205 colon, 49%; with DU-145 prostate, 38.4%; in the assay with K-562 leukemia, 37.8%; in the assay on MALME-3M melanoma it was 57%. Moreover, the growth is 40.3% in the assay with MDA-MB-231 breast; 36.5% in the assay on RXF 393 renal; 54.7% with SF-268 CNS; 80.9% with SF-295 CNS; 49.3% in the assay on SF-539 CNS; 78.5% in the assay with UACC-257 melanoma. Further, in the assay on M14 melanoma, the growth is 57.2%.
